Screens as filed in PubChem BioAssay.
An excerpt weighted towards active compounds, which were near 5.9% of everything screened.
TGFb SMAD3 inh – inhibitors of TGF-b signaling | HepG2 CAGA-GFP TGF-b/SMAD3 reporter, GFP fluorescence, 18 h; TGF-beta stimulated, 500 pg/mL final | Potency, µM (highest dose often 46.1 µM), for inactives: at the top dose activity, negative = inhibition, usual class: inhibitors | 410,000 tested, 1.2% active; further: on the % scale 0 is the no-effect control and ±100 the full control effect; nearly all actives have a fitted effect of over 65% in size
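HEPG2 CAGA-GFP cells (1000/well, DMEM with 1% FBS) were pre-incubated 2 h at 37 degrees C, given compound by pin tool, then stimulated with TGF-beta at 500 pg/mL final for 18 h before per-cell GFP fluorescence imaging.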
ATXN viability – viability counter-screen for ATXN expression inhibitors; S2 cells (HEK-293 line with an ATXN2-luciferase reporter) viability, CellTiter-Fluor protease fluorescence, 24 h; 400,000 tested, 0.49% active; Potency, µM (doses to about 56.7 µM), most hits filed as cytotoxic; further: nearly all actives have a fitted effect of over 40% in size
KB-3-1 tox – kills parental KB-3-1 adenocarcinoma cells | KB-3-1 viability, CellTiter-Glo ATP luminescence, 72 h | Potency, µM (highest dose often 46.1 µM), usual class: cytotoxic | 400,000 tested, 1.4% active; further: on the % scale 0 is the no-effect control and ±100 the full control effect; nearly all actives have a fitted effect of over 60% in size
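KB-3-1 parental drug-naive adenocarcinoma cells in DMEM/10% FBS, incubated 72 h at 37 C with pin-transferred compounds across a concentration series. Viability by CellTiter-Glo luminescence; concentration-response curves fitted after normalization.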
KB-V1 cytotox – KB-V1 MDR subline cytotoxicity; KB-V1 MDR cells viability, CellTiter-Glo, 72 h; Potency, µM (highest dose often 46.1 µM), hits mostly cytotoxic; 400,000 tested, 3.4% active; AID 1347076; further: on the % scale 0 is the no-effect control and ±100 the full control effect; nearly all actives have a fitted effect of over 60% in size
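Following 72 h at 37 degrees C with compound, KB-V1 cell viability was read by CellTiter-Glo luminescence, medium being phenol-red-free DMEM plus 10% FBS; concentration-response parameters came from normalized, curve-fitted qHTS data.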
HepG2 viability – HepG2 cytotoxicity, counter-screen for TGF-b inhibitors. HepG2 CAGA-GFP viability, ATP luminescence, 18 h. 410,000 tested, 0.76% active. AID 588856. Potency, µM (highest dose often 46.1 µM), for the others: at the top dose activity change, negative = cytotoxicity, most hits filed as cytotoxic
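HepG2 CAGA-GFP cells (1000/well, DMEM with 1% FBS) received compound, then TGF-beta at 500 pg/mL final, and were incubated 18 hours at 37 degrees C. Viability was read by CellTiter-Glo luminescence. Media-only wells were set as complete cell-killing and DMSO as no toxicity.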
ATXN2 expr inh – reduces ATXN2 reporter expression in HEK-293 cells | AID 1745845 | HEK-293 ATXN2-luciferase reporter, luminescence, 24 h | 360,000 tested, 0.72% active | Potency, µM (doses to about 57 µM), inactives show top-dose activity change, negative = inhibition, hits mostly inhibitors; further: on the % scale 0 is the no-effect control and ±100 the full control effect; nearly all actives have a fitted effect of over 55% in size
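qHTS (up to 57 uM final) was run with 24 h compound exposure of reporter cells at 37 °C. Each well was multiplexed: SteadyGlo luminescence measured ATXN2-luciferase expression after a fluorogenic Gly-Phe-AFC viability readout (25 uM final).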
* = called active by the depositor; i = inactive; u = inconclusive; x = no result given; ! = not confirmed by another sample. The call rests on the fitted dose curve; in most records, active means well fitted curve in the direction sought with a large enough effect; inconclusive means small, poorly fitted or top-dose-only effect, or another doubt; inactive means no such curve, though single readings can be large; an effect the other way counts as inactive or inconclusive. Potency means the concentration at half of the fitted maximal effect.

SMILES	TGFb SMAD3 inh	ATXN viability	KB-3-1 tox	KB-V1 cytotox	HepG2 viability	ATXN2 expr inh
CN(C)S(=O)(=O)c1ccc(S(=O)(=O)Nc2ccc3c(c2)oc2ccccc23)cc1	11µM*	i	i	u	-34%	-5%
COc1ccc(CNC(=O)c2cnn(-c3ccc(OC)cc3)c2C2CCN(C(=O)OC(C)(C)C)CC2)cc1	11µM*	x	i	i	-7%	x
Cc1cccc(C(=O)NC(=S)Nc2ccc(Cc3ccncc3)cc2)c1	u	i	u	i	-29%	-8%
CCCCCCCCN1[C@@H](CC(=O)OCC)c2cc(F)ccc2S1(=O)=O	1%	i	u	15µM*!	-13%	-15%
O=C(Nc1ccc(F)c(Cl)c1)C1Cc2c(-c3cccc(F)c3)ccnc2O1 (stereo not given)	u	u	i	u	-50%	u
Cc1c(Cn2c(C)nc3c(C(=O)O)cc(N4CCOCC4)cc32)cccc1C(F)(F)F	x	x	x	x	x	-5%
C=CCn1c(=N)n(CC(=O)c2ccc(Cl)cc2)c2ccccc21	0%	i	i	i	-18%	-8%
CCOC(=O)c1c(NC(=O)c2cc(-c3ccc(Cl)s3)nc3ccccc23)sc(C(N)=O)c1C	3%	u	u	i	8%	u
CCOC(=O)C1(S(=O)(=O)c2ccc(Cl)cc2)CCN(Cc2ccc(C)cc2)CC1	3%	i	u	21µM*	-27%	1%
COc1ccc(N2C(=O)[C@@H]3C[C@H]2CN3Cc2ccc3nccnc3c2)cc1Cl	x	i	x	x	x	x
C=CCn1c(=N)n(CC(=O)c2ccc(Br)s2)c2ccccc21	u	i	15µM*	i	-65%	u
CC1CCCN(C(=O)Cn2c(-c3nonc3N)nc3ccccc32)C1 (stereo not given)	-12%	u	i	7.3µM*	1%	-11%
O=C1NC(Cc2ccccc2)c2nc3ccccc3c(=O)n2-c2cc3ccccc3cc21 (stereo not given)	0%	u	13µM*	u	-5%	u
COc1ccc(N(C(=O)c2snc(C(N)=O)c2N)C(C(=O)NCc2ccccc2)c2ccc(O)cc2)cc1 (stereo not given)	11%	i	i	i	-37%	4%
CCc1ccc(NC(=O)c2ccc3c(c2)c(C)c(C)n3Cc2ccccc2)cc1	-21%	x	u	8.2µM*	-28%	x
COc1ccc(OC)c(C2c3c(oc4ccc(C)cc4c3=O)C(=O)N2CCCN(C)C)c1 (stereo not given)	-16%	x	x	x	2%	x
CCOC(=O)c1[nH]c(C)c(C(=O)c2ccc(C)cc2)c1C	-24%	i	i	1.5µM*	0%	35%
CCn1c(=O)c2ccccc2n2c(SCC(=O)N3CCc4ccccc4C3)nnc12	-23%	i	i	i	-16%	19%
CCOC(=O)c1sc(NC(=O)CN2CCN(c3ccc(OC)cc3)CC2)nc1C	-12%	i	i	u	-18%	-9%
CC(NC(=O)c1ccc([N+](=O)[O-])o1)C12CC3CC(CC(C3)C1)C2 (stereo not given)	11µM*	i	u	u	-51%	-26%
CCCCNC(=O)c1c(N)[nH]c(C(=O)c2ccccc2)c1-c1ccccn1	x	u	u	21µM*	x	18%
Cc1ccc(-c2cc(NC(=O)C(C)Oc3ccccc3F)on2)cc1 (stereo not given)	8%	i	i	i	-2%	16%
COc1cccc(NC(=O)c2ccc(S(=O)(=O)NCc3cccnc3)cc2)c1	-10%	i	i	18µM*	-27%	-8%
CCNc1ccc(-c2nc(-c3ccccn3)no2)cc1[N+](=O)[O-]	-25%	i	i	i	-29%	45%
COc1ccc(N2C(=O)CSC23C(=O)N(Cc2ccccc2F)c2ccccc23)cc1Cl (stereo not given)	-3%	u	u	18µM*	-21%	u
SMILES	TGFb SMAD3 inh	ATXN viability	KB-3-1 tox	KB-V1 cytotox	HepG2 viability	ATXN2 expr inh
COCCNCCCn1c(C(=O)CF)c(-c2ccc(C)cc2)c2c(N)ncnc21	x	x	x	x	x	18%
Cc1cccc(Cc2c(C)nc3nc(SCc4cccc(F)c4)nn3c2C)c1	u	i	i	i	-8%	-3%
CC(C)(C)OC(=O)N1CCC(c2c(C(=O)NCCN3CCOCC3)cnn2-c2cccc(Cl)c2)CC1	-31%	x	i	i	-23%	x
O=C1CCCC2=C1C1(CCSCC1)N=C(Nc1nc3ccccc3o1)N2	x	x	i	i	x	x
Cc1onc(-c2ccccc2)c1C(=O)OCC(=O)Nc1ccc(OC(F)(F)F)cc1	13µM*	i	i	i	-36%	u
COc1ccc(-c2cc(C(F)(F)F)nc(SCC(=O)NCc3ccc(Cl)cc3)n2)cc1	1%	x	x	x	1%	x
Cc1ccc(CNC(=O)Cc2ccc(-n3c(=O)[nH]c4ccsc4c3=O)cc2)cc1	u	i	1.3µM*	i	-2%	-14%
CCSc1ccc(C(=O)Nc2cccc(C)n2)cc1[N+](=O)[O-]	3%	i	u	u	-4%	28%
O=C(NCCc1nnc2n1CCN(Cc1ccc(F)cc1)CC2)c1ccco1	x	i	x	x	x	x
Cc1ccc(CNC(=O)CCCCn2c(=O)[nH]c3ccsc3c2=O)cc1	6%	i	i	i	-8%	x
CCOC(=O)Nc1ccc2c(c1)C(=NNC(N)=S)c1ccccc1-2	u	x	u	23µM*	8.9µM*	u
COc1cc(=O)n2c(c1C(=O)NCc1nonc1C)CCN(C(=O)c1cccc(C)c1C)CC2	x	i	x	x	x	x
COc1ccc(-c2csc(N3CCN(C(=O)c4ccccc4)CC3)n2)cc1	-13%	i	i	16µM*	-26%	-21%
Cc1cc(OCc2cc(C(=O)NC(C)c3c(C)nn(C)c3C)no2)cc(C)c1Cl (stereo not given)	11µM*	i	u	i	-32%	u
Cc1nn2c(=O)cc(CSc3ccccc3NC(=O)c3ccccc3)nc2s1	4%	i	i	i	-11%	-8%
Cc1ccc(NP(=O)(Nc2ccc(C)cc2)Nc2ccc(C)cc2)cc1	u	i	21µM*	u	-12%	-35%
CCSc1ncc(Cl)c(C(=O)N(Cc2ccccc2)Cc2ccco2)n1	x	x	x	x	-36%	x
Cc1nn(-c2ccccc2)nc1C(=O)c1c(C)[nH]n(-c2ccccc2)c1=O	u	i	16µM*	21µM*	-26%	u
